# Compound activity from PubChem BioAssay.
# MRP1 act: activators of MRP-1; H69AR cells + doxorubicin, viability rescue, CellTiter-Glo; viability increase, % at 10 µM; actives 0.61% (n = 140,000);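 active = viability gain under doxorubicin at or above a set limit, the compound median plus 3 SD, cut at about 4.7% in these data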;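 also: MRP-1 overexpressing cells given doxorubicin 25 µM after compound pretreatment; 18-22 h compound pretreatment then 72 h with doxorubicin before readout; 0% = doxorubicin-only wells and 100% = vehicle-treated cells without doxorubicin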
# MRP reversal: compounds reversing MRP-mediated drug resistance | H69AR cells + 2 uM doxorubicin, CellTiter-Glo, 72 h | differential viability (reversal), % at 10 µM | actives 0.04% (n = 85,000);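 active = viability drop by adding the cancer drug above about 55%, with treated viability meeting a 40% cutoff, limit read from the data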;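 also: viability without doxorubicin minus viability with 2 µM doxorubicin for each compound; larger differential means the compound sensitizes cells more to doxorubicin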
# * = called active by the depositor; x = no result given. Shown are actives, neighbours in structure and some others; about 0.65% of the full set was active somewhere.
SMILES,MRP1 act,MRP reversal
C[n+]1cc[nH]c1SCC(=O)c1ccccc1,-2,-15
Cc1ccc(C(=O)CC(=O)COc2ccc(Cl)cc2)cc1,0,x
N#Cc1nc(COc2ccc(F)cc2)oc1NCCN1CCOCC1,-1,17
Cc1nnc(NC(=O)C(C)Oc2ccc3c(C)cc(=O)oc3c2)s1 (stereo not given),7.7*,3
Cc1cccc(C)c1N=Cc1c(O)n(-c2nccs2)c(=O)c2ccccc12,6.2*,x
O=C(NC(=S)Nc1ccccc1N1CCOCC1)c1ccc(-c2cc(Cl)ccc2Cl)o1,15*,x
CCCCC1CC(CSC(=N)N)OC1=O (stereo not given),2,5
COc1ccc(NC(=O)C2C(=O)NC3(C)CC2c2ccccc2O3)cc1 (stereo not given),4.9*,18
CCc1nnc(NC(=O)c2ccncc2)s1,1,4
N#Cc1nc(COc2ccccc2F)oc1NCCc1ccccc1,0,-2
Cc1ccc(SCC(=O)NC(=O)c2ccc(S(=O)(=O)N(C)C)cc2)cc1C,0,x
N=c1oc2c3c4c(cc2cc1C(=O)Nc1ccccc1)CCCN4CCC3,6.4*,x
COc1cccc(C2C(C(=O)Nc3nc4ccccc4s3)=C(C)NC3=C2C(=O)CC(C)(C)C3)c1OC (stereo not given),7.9*,x
Cc1ccc(NC(=O)CNC(=O)c2cccs2)cc1S(=O)(=O)Nc1ccc(Cl)cc1,7.0*,x
CCOC(=O)N1CCC(Nc2c(Nc3ccc(C)c(C)c3)c(=O)c2=O)CC1,-5,65*
O=C(Nc1c2c(nc3ccccc13)CCCC2)c1cccc([N+](=O)[O-])c1,-4,x
Cc1cccc(N2CCN(C(=O)Cc3ccc(Br)cc3)CC2)c1C,7.9*,3
CCc1nnc(NC(=O)C2COc3ccccc3O2)s1 (stereo not given),5.1*,16
O=C(NC(=S)Nc1ccccc1)c1cc(-c2ccccc2)nc2ccccc12,-1,x
Cc1nnc(NC(=O)c2ccccc2F)s1,2,21
O=C(Nc1cccn(Cc2c(Cl)cccc2Cl)c1=O)c1c(Cl)cccc1Cl,9.2*,x
O=c1oc2ccccc2cc1N1CCOCC1,0,x
Clc1ccccc1Cn1nnc2c(Nc3ccccc3)ncnc21,4.7*,x
Cc1ccc(NC2=CC(=O)CC(c3ccccc3)C2)cc1 (stereo not given),-4,x
O=C(Nc1ccc(OC(F)(F)F)cc1)c1n[nH]c(Cn2cncn2)n1,4.9*,x
SMILES,MRP1 act,MRP reversal
O=C(NCc1nnc2c3ccccc3c(-c3ccccc3)nn12)c1ccccc1Cl,0,x
COc1cccc(/C=N/NC(=O)CNC(=O)c2ccc3c(c2)OCCO3)c1O,5.9*,x
COc1ccc(N(C(=O)Cn2nnc3ccccc32)C2(C(=O)NC3CCCC3)CCCCC2)cc1,-3,x
CC(C)(C)NC(=O)COC(=O)/C=C/c1ccc(F)cc1,1,x
COC(=O)c1ccccc1NC(=O)CN1CCC(NC(=O)c2ccccc2C)CC1,-4,-1
C=CCn1c(=O)c2c(C)c(C)sc2n2c(Nc3ccc(OC)cc3)nnc12,7.7*,6
COc1ccc2c(c1)CCc1sc(NC(=O)c3ccc(C)cc3)nc1-2,4.9*,6
COc1ccc(-c2c(C#N)c(N)nc3sc(C(=O)c4ccccc4)c(N)c23)cc1,12*,x
Cc1ccc(/C=C/C(=O)c2ccccc(=O)c2O)cc1C,-5,x
CC(O/N=C/c1ccc(OC(F)F)cc1)C(=O)Nc1cccc(S(=O)(=O)N2CCOCC2)c1 (stereo not given),3,x
CCN(CC)S(=O)(=O)c1cc(C(=O)N(C)CC(=O)Nc2ccc(Cl)cc2)ccc1Cl,0,x
COc1ccc([N+](=O)[O-])cc1NC(=O)c1cn(-c2ccc(Cl)cc2)c(=O)c2ccccc12,-1,x
CC1CC(C)CN(C(=S)Nc2ccc(OC(F)F)cc2)C1 (stereo not given),0,x
OC(COc1ccccc1)CSc1ncn[nH]1 (stereo not given),0,-10
CC(=O)N=c1sc(C(C)(C)C)c(C)n1C,0,-6
Cc1nnc(C)n1/N=C/c1ccccn1,-2,-9
CCc1cc(SC#N)cc(CC)c1NC(=O)CCl,-5,x
O=C(CN1C(=O)/C(=C\C=C\c2ccccc2)SC1=S)Nc1ccc(F)cc1,-1,x
COC(=O)Nc1cccn(Cc2c(Cl)cccc2Cl)c1=O,1,x
S=C(NCCCN1CCOCC1)Nc1ccc(Cl)c(Cl)c1,-5,x
Cc1ccc(Nc2cc(C)nc(NCc3ccccc3)n2)cc1,-5,x
O=C(CSc1ncnc2scc(-c3ccc(Cl)cc3)c12)NCc1ccc2c(c1)OCO2,-5,x
COc1ccc(-c2cc(C(=O)O)c3ccccc3n2)c(OC)c1,-1,5
CC/C(=N\NC(=O)C(N)=O)c1ccccc1O,5.1*,x
Cc1ccc(N2C(=O)/C(=C\c3ccco3)SC2=S)cc1,-2,x
